Laboratory results as given in publication PMC12136788.
Over roughly 24,000 sequences, “enrichment r” has its median near 0.99; the highest 2% begin near 3.7. Only a sample is shown.

T1: UNK ZnF1-3 (human, UniProt Q9C0B0 31-174)
T1 sequence: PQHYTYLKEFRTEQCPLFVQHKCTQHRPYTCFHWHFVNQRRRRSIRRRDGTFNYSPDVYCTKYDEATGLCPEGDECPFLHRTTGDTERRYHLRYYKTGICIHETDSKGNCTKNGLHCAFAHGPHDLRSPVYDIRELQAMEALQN

B1: chr2:9728443:9728444:-_ENSG00000134308_ENST00000238081|hu_mus|motif|central (ssRNA)
RNA: GGGAGUUCUACAGUCCGACGAUCCUGCAUCUCCUUCUUGCUUAUAUCAAACGCCUCUUGGUAGGCUCCUUGGGAAUUUUCGGUUGUUUGUUUUCGAUCAUCGCCACAAGCUACUUCAGCAAGAUACCGGAAAUAAUCUCCCUUCAACAGAGGAUUGAGCAUCA
B2: 30602309_30602429_1961_3pUTR_ENSG00000107951_ENST00000263063|human|control|control (ssRNA)
RNA: GGGAGUUCUACAGUCCGACGAUCCGCCACACUCCACAGCUGAUGUUUUAAUAAAGUGCCACUGAGUAUCAGACUGAUCAAACUGAAAACAUCCCAGAACUUCAGACCAGGUUAAGGGGGCCAAUGAGAAGAUCAUGAAAAGUGCAACAGAGGAUUGAGCAUCA
B3: chr4:42003652:42003653:+_ENSG00000014824_ENST00000513699|hu_hu|motif|central (ssRNA)
RNA: GGGAGUUCUACAGUCCGACGAUCGGUACCAAUAUAUGGAUGACUACAGGGAACCAUGUUUGAAAAGCUUCCAAAUGUCACGGAAUUCUGCCACUCCUGGCGGUCGCUGGGAUUACAGGCCGCCGCCCUGCAUCGCAGACGGAGCAACAGAGGAUUGAGCAUCA
B4: 22790091_22790211_509_ncRNA_ENSMUSG00000026784_ENSMUST00000139472|mouse|control|control (ssRNA)
RNA: GGGAGUUCUACAGUCCGACGAUCAUGACUGGAGUUUGAUGAAGAAAGAACUGACUACUCAGACACCUGUCUCCCCACCGUGUGUGACACACACUAUAAGUCCCUCAGUAAUGAUGACAAUGUCUUGUAUCCUCUUCAUUUUUACAACAGAGGAUUGAGCAUCA
B5: chr2:202488911:202488912:-_ENSG00000155755_ENST00000286196|hu_mus|hu_hu_hu_mus_False|88_98 (ssRNA)
RNA: GGGAGUUCUACAGUCCGACGAUCAUUGAAACAUUUUCAUAAUAUUGAGAGAUGUUUUCAGCAUUAUGUAACAAAAGCUCAAUUGUAAAUACAUGUAUCUUAUAAAAAUACACUUAAAAACACGAGUGGGGAGCGCAGGCGCCACAACAGAGGAUUGAGCAUCA
B6: chr16:94690476:94690477:+_ENSMUSG00000040785_ENSMUST00000117648|mus_mus|motif|central (ssRNA)
RNA: GGGAGUUCUACAGUCCGACGAUCAGAAAUGUAAUGUAUUCAAGGUUCACAUGUCUGUAUUUGCCACUGCCUACAGGUCACGGAAAAUACCUAGUUUUUGAAUAGUUUCUAAUACAGUUAGCUUGUUUUCAGGCCACAUUACAACAACAGAGGAUUGAGCAUCA
B7: chr13:90237973:90237974:+_ENSMUSG00000012422_ENSMUST00000161568|mus_hu|FALSE|FALSE (ssRNA)
RNA: GGGAGUUCUACAGUCCGACGAUCAAGCACAGGUACAUAUAAGCAGCAAGAUUACAGUCAAUAGACUCUGAAAAUUGAAAAUGGCAGACAUAGCGAGGCCGGCGAUGCCGCAGCCACAUCACCCUUCCGGGGCUCAGGCGGAAGCAACAGAGGAUUGAGCAUCA
B8: chr1:163112212:163112213:-_ENSG00000143248_ENST00000313961|hu_hu|hu_hu_hu_mus_False|1_58 (ssRNA)
RNA: GGGAGUUCUACAGUCCGACGAUCUUUUAUUAUCAGUAAGAGUGAGUUACAUACUAGGCAAAGUAUUGGAUACAAUAUUCUAAAGAUAAACACUAUUGGUCCAGAAUUUAAAACUUUAUGAGCGAAGUGCUGGCACAGGAUUUACAACAGAGGAUUGAGCAUCA
B9: chr7:7679991:7679992:-_ENSG00000106399_ENST00000396682|hu_hu|hu_hu_hu_mus_False|48_88 (ssRNA)
RNA: GGGAGUUCUACAGUCCGACGAUCUGGGAUGAAUCUUUUCCAGCUUCCCUACGAAGCACACGGGCCGGUCGAUAUACUGUGGUAACAUGCCGGCGUUGACGCGCGCUUUGGGGAGCUGCAUUAUGUCCUCCAUGAUUCUGCCGCCAACAGAGGAUUGAGCAUCA
B10: chr9:56909451:56909452:+_ENSMUSG00000032290_ENSMUST00000034832|mus_hu|motif|central (ssRNA)
RNA: GGGAGUUCUACAGUCCGACGAUCCAUAAGUGCACACACACACACACACAGAAUGACAGAAAGGACUGGAAUACACGCCCGGCUUAUAAACGUGCUUGGCACUCAGGACGAUCUCUAGAAUAUGUAACUUGGUCAAGCUCUCUGCAACAGAGGAUUGAGCAUCA
B11: 62695852_62700603_289_3pUTR_ENSMUSG00000042211_ENSMUST00000048688|mouse|control|control (ssRNA)
RNA: GGGAGUUCUACAGUCCGACGAUCAGCUUCCGAGAGAGGCAUUCCAUGCACAUGAUGUCCUGUAGUGGCAGGUACCUGAAGAUAUGACAGAGCACUUCAUGUGACAGCUGGUUCAUGUAGUCCUUCUCUUCAUCGGCUGUCAUUCAACAGAGGAUUGAGCAUCA
B12: chr7:151048522:151048523:+_ENSG00000013374_ENST00000566856|hu_mus|hu_hu_hu_mus_True|58_78 (ssRNA)
RNA: GGGAGUUCUACAGUCCGACGAUCCUGUUUCUUAUUUAUUACGAUCUUGAUGUAAUUUUCUUGAAGUCCGAAAGUUUCAGCUAUUUUACACCUCAGGUCUCUACCAGUGACAUGCAAGCGGGUCUCCAACAAGCUUUUCUUAUCCAACAGAGGAUUGAGCAUCA
B13: chr14:78183846:78183847:+_ENSG00000119705_ENST00000557342|hu_hu|hu_hu_hu_mus_False|18_108 (ssRNA)
RNA: GGGAGUUCUACAGUCCGACGAUCUCUGUCUCAAAAAUCUUCAUCAGAUGUUUGAGCUCCGUGCAAAGCCUUUGCUCUUUGAGCUUGAACGUGGAUCUAUGGGAGGGAAAGCACUGUAUUUUCCUGUAAUUUUUUUUUUAAAGACAACAGAGGAUUGAGCAUCA
B14: chr1:220276048:220276049:+_ENSG00000067704_ENST00000302637|hu_hu|hu_hu_hu_mus_True|78_108 (ssRNA)
RNA: GGGAGUUCUACAGUCCGACGAUCGCAAACAGCUUCAUUGGCGGGAAUUGUCCAAGGUUGUGUGGUCCAAACUAAAACGCUAACAGGGGAUGAGGCAUCUGUAAGAGACUCCAACUUCGGAGGAGGUCUCAGGAGGGGGAAUCUCAACAGAGGAUUGAGCAUCA
B15: 27242051_27281840_773_CDS_ENSMUSG00000009621_ENSMUST00000056176|mouse|control|control (ssRNA)
RNA: GGGAGUUCUACAGUCCGACGAUCCAGCUCACUGUUUCUUAGUCCAAAUUUGUCAUGGCAGACUUUGAGGAAGGUGCGAAUAUUCUUCAGACACAAGAACUGGGACAUCUGCGGCCGGAAGUUGAUGUCCUUAAGGUCGAUGGACAACAGAGGAUUGAGCAUCA
B16: chr20:43533646:43533647:+_ENSG00000166913_ENST00000353703|hu_mus|FALSE|FALSE (ssRNA)
RNA: GGGAGUUCUACAGUCCGACGAUCGAAAUUCAGCGCCAGGCCGAGGCGAAUCGGGUGUGUAGGCUGCAUUUCUUUCUUGCUGAUUUCAAAUGCUUCUUGGUAAGCCUGCUGGGAGUUGGACACCGUGGUUUGUUUAUUUUCUCCCAACAGAGGAUUGAGCAUCA
B17: chr1:171751117:171751118:+_ENSG00000010165_ENST00000361735|hu_hu|motif|central (ssRNA)
RNA: GGGAGUUCUACAGUCCGACGAUCCUUUUAGGUAAGAGGUUCAUGUUCCUACUGCCGAAGCUGCGUUUUCAAGACUCCCCGGUUCCCUGUGAGAUACCAUUUGAGGAGCUUGCCCACCACACGCAGGCUCCGGGACACUGCAGUCAACAGAGGAUUGAGCAUCA
B18: chr10:120833061:120833062:-_ENSG00000107581_ENST00000369144|perfect_dup|motif|central (ssRNA)
RNA: GGGAGUUCUACAGUCCGACGAUCUUGGGACUCUUCUUUAGCAGCUUCUGUUUUUUCCUCUGCUAAUUUCAAAUAUGCCCGGACAACAUCUUCUAAAGAUUUAAUGUUUACCUGUUGGCAUAUGUUCUUAUAUUGAUAUAACCCCAACAGAGGAUUGAGCAUCA
B19: 18861418_18861648_5666_CDS_ENSG00000157106_ENST00000446231|human|control|control (ssRNA)
RNA: GGGAGUUCUACAGUCCGACGAUCCAGCCUAGGGUCAUCCUCAUCUAAAGGAAUUUGACCAGCGUUGAGUUUAAGGAAAGUAAAGUAUGCACUGCAAGAGAGUUUGUACAGGCUGAAUAUUCUAUCUACAACUUUCCUCCACACCAACAGAGGAUUGAGCAUCA
B20: chr11:48615247:48615248:+_ENSMUSG00000020372_ENSMUST00000020640|perfect_dup|FALSE|FALSE (ssRNA)
RNA: GGGAGUUCUACAGUCCGACGAUCUCCAUCCCAGGAGCCUGAGAGGGCAAACUGGCCAUCUGAGGAGAUAACCACAUCACUAACAAAGUGGGAGUGACCCCGCAGAGCACGCUGUGGAAUUCCAUAGUUGGUCUCAUCCCUGGUCAACAGAGGAUUGAGCAUCA
B21: chr5:110835399:110835400:-_ENSG00000164211_ENST00000296632|hu_hu|motif|central (ssRNA)
RNA: GGGAGUUCUACAGUCCGACGAUCUGAGAGCCUGUCUCAAAAUUUAAAAAAAAAAAAGUGAAAAUGCCCUCUCUUAGAUAGCGGUUUACUUUAGGAAUAAAACCAAACAUUGUACUAGUGAACCAAAAACAUUUCAAAUUUUUCCAACAGAGGAUUGAGCAUCA
B22: chr1:39494564:39494565:+_ENSG00000168653_ENST00000372967|hu_hu|hu_hu_hu_mus_True|68_78 (ssRNA)
RNA: GGGAGUUCUACAGUCCGACGAUCAUGCAUUCGCCUCAUCGUUUUGUACCGAAGCAAACACUCUACGAAAUCAUCAUACUCUAUCUUGCACUCCUUUUUCGCCCGGGUCCCACCGAUCCCGUGUGCACACUCUAUCCACUCUUUCAACAGAGGAUUGAGCAUCA

The binders below were run against T1, UNK ZnF1-3 (assay: nsRBNS (natural sequence RNA bind-n-seq); RBNS binding buffer (assumed for nsRBNS): 25 mM Tris pH 7.5, 150 mM KCl, 3 mM MgCl2, 0.01% Triton X-100, 500 ug/ml BSA, 20 U/ml SUPERase-In, 4 C; UNK is unkempt and MSI1 is Musashi-1; names of the RNAs are library labels; protein concentration not given here; high values mean tight binding).
Work on B1 yielded a binding signal of 0.873 enrichment R.
With B2 the binding signal was 2.32 enrichment R.
Work on B3 yielded a binding signal of 1.6 enrichment R.
With B4 the binding signal was 0.985 enrichment R.
B5 was tested, and the binding signal was 0.63 enrichment R.
In the case of B6, the binding signal is reported as 0.656 enrichment R.
In the case of B7, the binding signal is reported as 1.37 enrichment R.
B8 showed a binding signal of 1.29 enrichment R.
With B9 the binding signal was 0.421 enrichment R.
For B10, the binding signal was 1.4 enrichment R.
Work on B11 yielded a binding signal of 1.2 enrichment R.
In the case of B12, the binding signal is reported as 0.64 enrichment R.
For B13, the binding signal was 1.24 enrichment R.
In the case of B14, the binding signal is reported as 1.64 enrichment R.
B15 showed a binding signal of 1.21 enrichment R.
B16 showed a binding signal of 0.604 enrichment R.
Binder B17 has a binding signal of 0.55 enrichment R.
For B18, the binding signal was 0.789 enrichment R.
Work on B19 yielded a binding signal of 1.36 enrichment R.
B20 was tested, and the binding signal was 1.14 enrichment R.
B21 gave a binding signal of 1.93 enrichment R.
Work on B22 yielded a binding signal of 0.667 enrichment R.
